# Counter-ions that a name gives are not always drawn.
# System: 24.0 GACCACAGCCCCCAGCAGGGGAGGCCCCCAGCAGGGGAGGCCCACACCTGCCCCAGCACCT
# Assay: fraction of edited reads among all mapped reads; higher = more Cas9 editing
# Details: mESC; 2uM; 72 h treatment, harvest day 5
row,SMILES,fraction of edited reads among all mapped reads
1,CC(=O)O/N=C1\C(=O)N(Cc2cc(Cl)ccc2Cl)c2ccc(Cl)cc21,0.0521
2,CCCCOc1c(C(=O)c2c(F)cc(C)cc2F)c[nH]c2nncc1-2,0.0449
3,Nc1cc(F)ccc1NC(=O)c1ccc(CNC(=O)/C=C/c2cccnc2)cc1 [Tucidinostat (Chidamide)],0.0463
4,Cc1cc(C)nc(SCC(=O)Nc2ncc(Cc3cccc4ccccc34)s2)n1,0.0587

# System: 6.0 (DMSO control at this site: 1-bp insertion 0.296, MH deletion 0.491, edited 0.076) ACGATTGGCCCCCACAAAGCGGACCAGCCAGCGTGCTAGGGAATAAGGCCAACTTGCACCC
# Assay: as above
# Details: mESC; 2uM; 72 h treatment, harvest day 5
row,SMILES,fraction of edited reads among all mapped reads
1,Cc1cccc(CC(=O)N2CCc3c2ccc(-c2cn(C)c4ncnc(N)c24)c3F)n1,0.114
2,CCc1c2c(nc3ccc(OC(=O)N4CCC(N5CCCCC5)CC4)cc13)-c1cc3c(c(=O)n1C2)COC(=O)[C@]3(O)CC [Irinotecan HCl Trihydrate],0.104
3,O=C(c1cccc(Cl)c1F)N1CCN(Cc2cccc(Nc3nccs3)n2)CC1,0.0584
4,Nc1nc2[nH]cc(CCc3ccc(C(=O)N[C@@H](CCC(=O)O)C(=O)O)cc3)c2c(=O)[nH]1 [Pemetrexed],0.0705
5,CNc1ccc([N+](=O)[O-])c(Nc2ccc3[nH]ncc3c2)n1,0.1
6,NC(=O)c1ccc2nc(-c3ccc(Oc4ccc(Cl)cc4)cc3)[nH]c2c1 [Chk 2 inhibitor II (BML-277)],0.092
7,CCN1CCN(CC(=O)Nc2ccc(-c3cccc4c(=O)cc(N5CCOCC5)oc34)c3sc4ccccc4c23)CC1,0.0396
8,Cc1ccc(C(=O)NCCCCCC(=O)Nc2ccccc2N)cc1,0.0825
9,CC(C)(C#N)c1ccc(N2C(=O)OCc3cnc4ccc(-c5cnc6ccccc6c5)cc4c32)cc1,0.0904
10,CCn1c(=O)c(-c2ccc(Cl)cc2Cl)cc2cnc(Nc3ccc(N4CCNCC4)c(F)c3)nc21,0.0726
11,O=C1Cc2c([nH]c3ccc(Br)cc23)-c2ccccc2N1 [Kenpaullone],0.165
12,CC(=O)O/N=C1\C(=O)N(Cc2cc(Cl)ccc2Cl)c2ccc(Cl)cc21,0.0813
13,S=c1[nH]cnc2nc[nH]c12 [Mercaptopurine (6-MP)],0.0919
14,O=c1c(-c2ccc(O)cc2)coc2cc(O)cc(O)c12 [Genistein],0.113
15,O=c1cc(N2CCOCC2)oc2c(-c3ccc4c(c3)OCCO4)csc12,0.0488
16,CO[C@H]1/C=C/O[C@@]2(C)Oc3c(C)c(O)c4c(O)c(c(/C=N/N5CCN(C6CCCC6)CC5)c(O)c4c3C2=O)NC(=O)/C(C)=C\C=C\[C@H](C)[C@H](O)[C@@H](C)[C@@H](O)[C@@H](C)[C@H](OC(C)=O)[C@@H]1C [Rifapentine],0.14
17,C[C@@H]1CN(CC(=O)Nc2ccc3c(c2)Cc2cccc(-c4cc(=O)cc(N5CCOCC5)o4)c2S3)C[C@H](C)O1,0.0449
18,CCCCOc1c(C(=O)c2c(F)cc(C)cc2F)c[nH]c2nncc1-2,0.0886
19,COc1ccccc1-c1cc(Nc2cccc(CS(N)(=O)=O)c2)ncn1,0.0957
20,Nc1cc(F)ccc1NC(=O)c1ccc(CNC(=O)/C=C/c2cccnc2)cc1 [Tucidinostat (Chidamide)],0.0652
21,S=c1nc[nH]c2nc[nH]c12 [6-Mercaptopurine (6-MP) Monohydrate],0.0627
22,Nc1ncnc2c1c(-c1cnc3[nH]ccc3c1)nn2C1CCCC1,0.0596
23,Cc1cc(C)nc(SCC(=O)Nc2ncc(Cc3cccc4ccccc34)s2)n1,0.13

# System: 24.0 GACCACAGCCCCCAGCAGGGGAGGCCCCCAGCAGGGGAGGCCCACACCTGCCCCAGCACCT
# Assay: fraction of microhomology deletions among edited reads; higher = more MH deletions
# Details: mESC; 2uM; 72 h treatment, harvest day 5
row,SMILES,fraction of microhomology deletions among edited reads
1,CC(=O)O/N=C1\C(=O)N(Cc2cc(Cl)ccc2Cl)c2ccc(Cl)cc21,0.696
2,CCCCOc1c(C(=O)c2c(F)cc(C)cc2F)c[nH]c2nncc1-2,0.705
3,Nc1cc(F)ccc1NC(=O)c1ccc(CNC(=O)/C=C/c2cccnc2)cc1 [Tucidinostat (Chidamide)],0.571
4,Cc1cc(C)nc(SCC(=O)Nc2ncc(Cc3cccc4ccccc34)s2)n1,0.552

# System: 6.0 (DMSO control at this site: 1-bp insertion 0.296, MH deletion 0.491, edited 0.076) ACGATTGGCCCCCACAAAGCGGACCAGCCAGCGTGCTAGGGAATAAGGCCAACTTGCACCC
# Assay: as above
# Details: mESC; 2uM; 72 h treatment, harvest day 5
row,SMILES,fraction of microhomology deletions among edited reads
1,Cc1cccc(CC(=O)N2CCc3c2ccc(-c2cn(C)c4ncnc(N)c24)c3F)n1,0.501
2,CCc1c2c(nc3ccc(OC(=O)N4CCC(N5CCCCC5)CC4)cc13)-c1cc3c(c(=O)n1C2)COC(=O)[C@]3(O)CC [Irinotecan HCl Trihydrate],0.571
3,O=C(c1cccc(Cl)c1F)N1CCN(Cc2cccc(Nc3nccs3)n2)CC1,0.559
4,Nc1nc2[nH]cc(CCc3ccc(C(=O)N[C@@H](CCC(=O)O)C(=O)O)cc3)c2c(=O)[nH]1 [Pemetrexed],0.608
5,CNc1ccc([N+](=O)[O-])c(Nc2ccc3[nH]ncc3c2)n1,0.551
6,NC(=O)c1ccc2nc(-c3ccc(Oc4ccc(Cl)cc4)cc3)[nH]c2c1 [Chk 2 inhibitor II (BML-277)],0.515
7,CCN1CCN(CC(=O)Nc2ccc(-c3cccc4c(=O)cc(N5CCOCC5)oc34)c3sc4ccccc4c23)CC1,0.588
8,CC(C)(C#N)c1ccc(N2C(=O)OCc3cnc4ccc(-c5cnc6ccccc6c5)cc4c32)cc1,0.53
9,CCn1c(=O)c(-c2ccc(Cl)cc2Cl)cc2cnc(Nc3ccc(N4CCNCC4)c(F)c3)nc21,0.477
10,O=C1Cc2c([nH]c3ccc(Br)cc23)-c2ccccc2N1 [Kenpaullone],0.526
11,CC(=O)O/N=C1\C(=O)N(Cc2cc(Cl)ccc2Cl)c2ccc(Cl)cc21,0.51
12,S=c1[nH]cnc2nc[nH]c12 [Mercaptopurine (6-MP)],0.519
13,O=c1c(-c2ccc(O)cc2)coc2cc(O)cc(O)c12 [Genistein],0.529
14,O=c1cc(N2CCOCC2)oc2c(-c3ccc4c(c3)OCCO4)csc12,0.568
15,CO[C@H]1/C=C/O[C@@]2(C)Oc3c(C)c(O)c4c(O)c(c(/C=N/N5CCN(C6CCCC6)CC5)c(O)c4c3C2=O)NC(=O)/C(C)=C\C=C\[C@H](C)[C@H](O)[C@@H](C)[C@@H](O)[C@@H](C)[C@H](OC(C)=O)[C@@H]1C [Rifapentine],0.538
16,C[C@@H]1CN(CC(=O)Nc2ccc3c(c2)Cc2cccc(-c4cc(=O)cc(N5CCOCC5)o4)c2S3)C[C@H](C)O1,0.331
17,CCCCOc1c(C(=O)c2c(F)cc(C)cc2F)c[nH]c2nncc1-2,0.523
18,COc1ccccc1-c1cc(Nc2cccc(CS(N)(=O)=O)c2)ncn1,0.494
19,Nc1cc(F)ccc1NC(=O)c1ccc(CNC(=O)/C=C/c2cccnc2)cc1 [Tucidinostat (Chidamide)],0.502
20,S=c1nc[nH]c2nc[nH]c12 [6-Mercaptopurine (6-MP) Monohydrate],0.429
21,Nc1ncnc2c1c(-c1cnc3[nH]ccc3c1)nn2C1CCCC1,0.403
22,Cc1cc(C)nc(SCC(=O)Nc2ncc(Cc3cccc4ccccc34)s2)n1,0.498

# Source: the supplement of paper PMC8387472
